Active and inactive are the calls of the source.
Key:
[1] = E. coli DRC41 culture turbidity changes, primary screen, E. coli filamentation inducer project, strain DRC41, OD650, 48 h (AID 1152);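 further: E. coli MC1000 strain DRC41 lacking acrAB efflux pump and sulA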; conditions: E. coli DRC41 (acrAB sulA), higher = more signal, called active from +8 up or from −8 down
[2] = small-molecule binders of probe aLefty1, primary screen, biochemical, small-molecule microarray, 635/667 nm fluorescence (AID 1153); conditions: higher = more signal;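 further: score merges spot fluorescence with signal-to-noise ratio from the scanned slide images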
[3] = PSAC antagonists in infected red cells, primary screen, cell-based, P. falciparum Indochina, OD700, 1 h (AID 1154); conditions: P. falciparum Indochina infected RBC osmotic lysis, higher = more signal, called active from +8 up or from −8 down
[4] = PSAC antagonists in infected red cells, primary screen, cell-based, P. falciparum Indochina, OD700, 2 h (AID 1155);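 further: lysis reports solute entry through the parasite surface anion channel PSAC; channel blockers reduce lysis of infected cells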; conditions: P. falciparum Indochina infected erythrocytes, osmotic lysis OD700; higher = more signal, called active from +8 up or from −8 down
[5] = osmotic lysis modulators in infected erythrocytes, primary screen, PSAC antagonist project, cell-based, P. falciparum Indochina, OD700, 3 h (AID 1156); conditions: higher = more signal, called active from +8 up or from −8 down
[6] = PSAC antagonists in infected red cells, primary screen, cell-based, P. falciparum Indochina, OD700, 18 h (AID 1157); conditions: P. falciparum Indochina infected erythrocytes, osmotic lysis OD700, 18 h; higher = more signal, called active from +8 up or from −8 down
[7] = modulators of S6 phosphorylation in cells, primary screen, cell-based, A549, cytoblot, luminescence, serum-stimulated (AID 1158); conditions: A549 phospho-S6 cytoblot, 5 h, higher = more signal;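 further: serum-stimulated A549 lung adenocarcinoma cells; signal is phosphorylated S6 detected by cytoblot immunostaining with HRP secondary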
[8] = molecular target: NADPH oxidase 2 (Homo sapiens) (UniProt P04839); experiment: NOX2-dependent H2O2 signal modulators, primary screen, NOX inhibitor project, cell-based, HEK293-NOX2, PMA-stimulated, Amplex Red fluorescence (AID 1159); conditions: 45 min, higher = more signal, called active from +8 up or from −8 down; further: test concentration not given here
[9] = molecular target: NADPH oxidase 4 (Homo sapiens) (UniProt Q9NPH5); experiment: NOX4-dependent H2O2 signal modulators, primary screen, NOX inhibitor project, cell-based, HEK293-NOX4, tetracycline-induced, Amplex Red fluorescence (AID 1160); conditions: 45 min, higher = more signal, called active from +8 up or from −8 down
[10] = molecular target: NADPH oxidase 5 (Homo sapiens) (UniProt Q96PH1); experiment: NOX5-dependent H2O2 signal modulators, primary screen, NOX inhibitor project, cell-based, HEK293-NOX5, Amplex Red fluorescence (AID 1161); conditions: HEK293-NOX5, ionomycin, 45 min, higher = more signal
NADPH oxidase 5 (Homo sapiens), sequence (Q96PH1 whole entry, looked up): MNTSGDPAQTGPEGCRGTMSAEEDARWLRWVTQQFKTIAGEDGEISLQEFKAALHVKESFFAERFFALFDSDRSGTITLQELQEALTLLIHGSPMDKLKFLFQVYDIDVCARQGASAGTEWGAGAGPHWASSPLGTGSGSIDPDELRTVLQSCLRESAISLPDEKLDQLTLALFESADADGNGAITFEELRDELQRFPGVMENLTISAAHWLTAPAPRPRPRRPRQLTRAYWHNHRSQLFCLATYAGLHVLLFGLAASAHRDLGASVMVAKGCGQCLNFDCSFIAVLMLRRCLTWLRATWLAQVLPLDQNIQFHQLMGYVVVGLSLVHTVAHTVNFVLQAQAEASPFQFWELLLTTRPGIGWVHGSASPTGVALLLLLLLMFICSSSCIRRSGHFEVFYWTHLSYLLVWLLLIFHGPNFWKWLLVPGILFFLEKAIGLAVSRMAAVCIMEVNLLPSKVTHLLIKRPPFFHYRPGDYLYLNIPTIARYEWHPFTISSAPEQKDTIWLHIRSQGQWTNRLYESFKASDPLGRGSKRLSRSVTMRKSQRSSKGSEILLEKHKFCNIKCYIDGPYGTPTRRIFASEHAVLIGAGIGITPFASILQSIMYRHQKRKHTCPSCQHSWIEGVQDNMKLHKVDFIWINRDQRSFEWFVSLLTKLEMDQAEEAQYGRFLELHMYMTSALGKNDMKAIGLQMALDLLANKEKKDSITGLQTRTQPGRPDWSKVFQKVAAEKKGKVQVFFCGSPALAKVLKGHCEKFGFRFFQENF

NADPH oxidase 2 (Homo sapiens), sequence (P04839 whole entry, looked up): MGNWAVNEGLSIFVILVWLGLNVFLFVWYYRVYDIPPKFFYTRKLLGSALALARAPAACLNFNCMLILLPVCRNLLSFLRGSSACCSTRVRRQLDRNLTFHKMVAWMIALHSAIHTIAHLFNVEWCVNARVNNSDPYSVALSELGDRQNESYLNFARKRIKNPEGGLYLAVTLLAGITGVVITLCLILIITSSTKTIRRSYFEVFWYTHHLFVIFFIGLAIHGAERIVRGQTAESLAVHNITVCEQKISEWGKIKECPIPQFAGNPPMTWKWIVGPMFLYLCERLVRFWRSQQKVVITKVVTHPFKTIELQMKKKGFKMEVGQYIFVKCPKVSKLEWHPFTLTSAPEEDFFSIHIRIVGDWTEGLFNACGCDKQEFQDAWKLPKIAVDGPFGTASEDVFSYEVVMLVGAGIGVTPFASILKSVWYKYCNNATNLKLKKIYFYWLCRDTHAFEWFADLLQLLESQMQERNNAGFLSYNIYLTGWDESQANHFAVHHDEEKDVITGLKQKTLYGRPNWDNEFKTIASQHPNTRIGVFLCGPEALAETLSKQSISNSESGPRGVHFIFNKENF
NADPH oxidase 4 (Homo sapiens), sequence (Q9NPH5 whole entry, looked up): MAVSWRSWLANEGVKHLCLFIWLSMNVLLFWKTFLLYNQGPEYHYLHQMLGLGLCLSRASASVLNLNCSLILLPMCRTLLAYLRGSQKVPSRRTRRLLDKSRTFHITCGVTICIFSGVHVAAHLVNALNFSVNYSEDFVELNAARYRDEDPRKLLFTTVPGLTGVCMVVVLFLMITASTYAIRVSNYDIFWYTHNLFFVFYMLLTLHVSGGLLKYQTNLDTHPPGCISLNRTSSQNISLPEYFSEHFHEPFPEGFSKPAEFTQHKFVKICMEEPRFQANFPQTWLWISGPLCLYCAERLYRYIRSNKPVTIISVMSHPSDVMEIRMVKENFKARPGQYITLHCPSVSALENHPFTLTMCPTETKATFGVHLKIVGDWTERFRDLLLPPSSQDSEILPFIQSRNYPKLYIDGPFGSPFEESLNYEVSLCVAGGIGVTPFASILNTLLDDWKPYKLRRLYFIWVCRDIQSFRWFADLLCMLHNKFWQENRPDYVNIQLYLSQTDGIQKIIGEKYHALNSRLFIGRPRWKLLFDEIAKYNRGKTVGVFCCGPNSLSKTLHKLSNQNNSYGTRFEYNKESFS

Compound | z-score [1] | composite z-score [2] | z-score [3] | z-score [4] | z-score [5] | z-score [6] | z-score [7] | z-score [8] | z-score [9] | z-score [10]
CN(C)CCCNC(=O)[C@@H]1c2ccccc2C(=O)N(Cc2ccccc2C(F)(F)F)[C@H]1c1ccc(CO)cc1 | 1.77 (inactive) | -0.103 | 2.54 (inactive) | 0.793 (inactive) | 1.21 (inactive) | 0.64 (inactive) | -0.0975 | 0.383 (inactive) | 1.03 (inactive) | 1.11
COc1ccc([Si](C)(C)[C@@H]2[C@@H](CC(=O)N(CCO)Cc3ccccc3)O[C@]3(C(=O)N(Cc4ccc(N5C(=O)c6cccc7cccc5c67)cc4)c4ccccc43)[C@H]2C)cc1 | -0.414 (inactive) | 0.004 | 7.3 (inactive) | 2.33 (inactive) | 0.296 (inactive) | 1.14 (inactive) | 0.487 | 1.28 (inactive) | -0.496 (inactive) | 2.72
O=C(NCCN1CCOCC1)[C@@H]1c2ccccc2C(=O)N(Cc2ccccc2C(F)(F)F)[C@H]1c1ccc(CO)cc1 | 0.736 (inactive) | -0.418 | 2.76 (inactive) | -0.191 (inactive) | 1.15 (inactive) | 0.158 (inactive) | -0.328 | 0.523 (inactive) | 0.484 (inactive) | 0.772
Cc1ccc(F)cc1S(=O)(=O)N[C@H]1CCN(Cc2ccc(OC(C)C)cc2)C1 | -4.19 (inactive) | -0.241 | 2.31 (inactive) | 0.709 (inactive) | 0.183 (inactive) | 0.526 (inactive) | -0.227 | -1.11 (inactive) | -0.777 (inactive) | -2.37
[N-]=[N+]=Nc1ccccc1C[C@]1(C(=O)N2CCOCC2)N=C(c2ccc(OCCCO)cc2)O[C@H]1c1ccccc1N=[N+]=[N-] | 1.76 (inactive) | 0.15 | 30.7 (active) | 25.3 (active) | 1.18 (inactive) | 6.73 (inactive) | 2.28 | -2.86 (inactive) | 0.383 (inactive) | -2.57
CC(=O)c1ccc(C(O)C2C=CC3C(=O)N(c4ccccc4)C(=O)C3N2Nc2ccc(C(C)C)cc2)cc1 (stereo not given) | -1.08 (inactive) | 0.281 | 12.7 (active) | 3.03 (inactive) | 1.42 (inactive) | 1.47 (inactive) | -0.617 | -1.6 (inactive) | -1.6 (inactive) | -2.08
CC(=O)OCC1C2CC[C@H]3C(OCc4ccc(F)cc4C(F)(F)F)OC[C@]4(C)[C@H]3C2=C(CN4C(=O)OC(C)(C)C)[C@H](C)C1COC(C)=O (stereo not given in full) | -2.4 (inactive) | 0.498 | 1.07 (inactive) | 0.678 (inactive) | 1.04 (inactive) | 0.593 (inactive) | -0.239 | -0.896 (inactive) | -2.29 (inactive) | -1.51
O=C(NC1CC1)[C@@H]1c2ccccc2C(=O)N(Cc2cc(C(F)(F)F)cc(C(F)(F)F)c2)[C@H]1c1ccc(CO)cc1 | -0.0602 (inactive) | -0.308 | 2.63 (inactive) | 0.26 (inactive) | 1.12 (inactive) | -0.558 (inactive) | 2.41 | -0.397 (inactive) | -1.17 (inactive) | -2.23
O=C(NCc1ccc(F)cc1)[C@H]1C[C@H]2C(=O)N3CCC[C@H]3C(=O)N2[C@H]1c1ccc(O)cc1 | 1.84 (inactive) | -0.491 | 1.25 (inactive) | -0.989 (inactive) | -3.27 (inactive) | -1.66 (inactive) | 0.505 | -1.35 (inactive) | -0.184 (inactive) | 0.601
COC(=O)[C@@]1(Cc2ccc(F)cc2)[C@H]2c3cc(C(=O)N(C)C)n(C)c3C[C@H]2CN1C(=O)c1ccccc1 | -1.18 (inactive) | 0.113 | 0.404 (inactive) | 0.149 (inactive) | -0.898 (inactive) | 0.545 (inactive) | -0.8 | 0.323 (inactive) | -0.0748 (inactive) | -0.552
CC(C)C[C@@H]1NC(=O)[C@@]23C(=O)N[C@@H](Cc4ccccc4)C2[C@H](C)[C@@]2(C)O[C@H]2C3/C=C/C/C=C\CNC(=O)CNC1=O (stereo not given in full) | -0.815 (inactive) | -0.0832 | 0.917 (inactive) | 0.0107 (inactive) | -0.023 (inactive) | 0.329 (inactive) | 0.208 | 1.82 (inactive) | 1.2 (inactive) | -0.441
CCCCN1CC=CC23O[C@@H]4/C=C\CCCOC(=O)C4[C@H]2C(=O)N(C(CO)C(C)C)[C@@H]3C1=O (stereo not given in full) | -0.539 (inactive) | -0.178 | 1.47 (inactive) | 0.701 (inactive) | 0.434 (inactive) | 0.505 (inactive) | -0.515 | 1.71 (inactive) | 0.808 (inactive) | 1.69
CC(C)=CCCC(C)=CC(O)C1C=CC2C(=O)NC(=O)C2N1Nc1ccccn1 (stereo not given) | -0.255 (inactive) | -0.864 | 0.494 (inactive) | -0.531 (inactive) | -0.725 (inactive) | -1.94 (inactive) | 0.585 | -0.637 (inactive) | -1.61 (inactive) | -0.467
CC(C)(C)OC(=O)CC[C@@]1(C(=O)NCCN2CCOCC2)N=C(c2ccc(OCCCO)cc2)O[C@@H]1c1ccccc1CN=[N+]=[N-] | -0.936 (inactive) | -0.0255 | 24.4 (active) | 11.3 (active) | 0.0031 (inactive) | 1.21 (inactive) | -0.464 | 0.73 (inactive) | 1.46 (inactive) | 1.54
CC1CC/C=C\[C@H]2OC34C=CCN(c5ccc(Cl)cc5)C(=O)[C@H]3N(CCCCCCO)C(=O)[C@]4(C)C2C(=O)O1 (stereo not given in full) | 0.348 (inactive) | 0.0999 | -0.108 (inactive) | -0.36 (inactive) | -0.0544 (inactive) | 0.0625 (inactive) | -0.11 | 1.37 (inactive) | 0.37 (inactive) | 1.98
CN1C(=O)[C@@H]2[C@@H](CC(COc3ccccc3)=C3[C@@H](CCc4ccccc4)OB(O)C[C@@H]32)C1=O | -0.759 (inactive) | -0.191 | 4.5 (inactive) | 0.626 (inactive) | -0.488 (inactive) | 0.133 (inactive) | -0.202 | 0.693 (inactive) | 0.41 (inactive) | 0.82
O=C1O[C@@H](c2ccccc2)[C@@H](c2ccccc2)N2[C@@H](c3ccc(OCCO)cc3)[C@]3(C(=O)Nc4ccc(C#CC5(O)CCCCCC5)cc43)[C@@H](C(=O)O)[C@H]12 | 1.87 (inactive) | -0.0862 | -1.17 (inactive) | -0.927 (inactive) | -8.35 (active) | -0.76 (inactive) | 0.169 | 2.21 (inactive) | -0.56 (inactive) | 0.314
COc1cc(CO)cc(I)c1O[C@H]1C=C(C(=O)NCCO)C[C@@H]2O[C@H]12 | -0.211 (inactive) | 0.369 | 11.1 (active) | 3.45 (inactive) | 2.06 (inactive) | 2 (inactive) | 0.179 | 1.46 (inactive) | -0.691 (inactive) | -6.01
CCCNC(=O)[C@@]1(c2ccc([N+](=O)[O-])cc2)CC(=O)N(C(C)C)[C@@H]1c1ccc(CO)cc1 | -0.169 (inactive) | -0.207 | 1.4 (inactive) | -0.366 (inactive) | 1.18 (inactive) | 0.205 (inactive) | 0.0662 | -0.144 (inactive) | 0.069 (inactive) | -1.85
CC(C)N1C(=O)c2ccccc2[C@](C)(C(=O)NCC(F)(F)F)[C@@H]1c1ccc(CO)cc1 | 0.481 (inactive) | 0.402 | 0.834 (inactive) | -0.0162 (inactive) | -0.377 (inactive) | -0.16 (inactive) | 0.0308 | 0.91 (inactive) | 0.89 (inactive) | 0.783
CC(C)C[C@@H]1NC(=O)[C@@H]2C[C@H](C(=O)NCCCCCCNC(=O)CS)[C@H](c3cccc(OCCO)c3)N2C1=O | -1.05 (inactive) | 0.196 | 7.13 (inactive) | 1.57 (inactive) | 1.01 (inactive) | 0.792 (inactive) | -0.485 | 1.56 (inactive) | 0.427 (inactive) | -0.196
[N-]=[N+]=Nc1ccccc1C[C@@]1(C(=O)NCC(O)CO)N=C(c2ccc(OCCCO)cc2)O[C@@H]1c1ccccc1 (stereo not given in full) | 0.445 (inactive) | 0.102 | 26.6 (active) | 14.1 (active) | 2.05 (inactive) | 1.87 (inactive) | 0.122 | 2.51 (inactive) | 0.662 (inactive) | -0.946

— PubChem BioAssay
